Reference: PubChem BioAssay (NCI)
The panel holds about 83,000 compounds, 20% with a hit somewhere; the sample as a whole holds those more often.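 Assay: single dose, 48 h. Readout: percent growth (0 = no net growth; negative = cell death). Active: <10.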 Unmarked numbers belong to inactive results. Active and inactive are the calls of the source.

Tested on: MDA-MB-468 breast
Test: NCI-60 one-dose screen, 48 h (100 = growth as untreated, 0 = no growth, -100 = all killed)
Details: 10 µM unless noted

Row | SMILES | growth
1 | CCCCCC#CC1OC23CCCCC2C(C#N)(C(=N)O3)C1(C#N)C#N (stereo not given) | 92.6%
2 | N#Cc1c(-c2cccc([N+](=O)[O-])c2)nc(SCC(=O)c2ccc(Cl)cc2)[nH]c1=O | 110%
3 | Cc1ccc2c(c1)C(C)Cc1c(ncnc1-n1cnc3ccccc31)N2C (stereo not given) | 30.8%
4 | Cc1ccc(-c2nn(CC(=O)N3CCOCC3)c(N)c2C#N)cc1 | 104%
5 | c1c2c(cc3c1OCO3)Cc1cc3c(cc1Cc1cc4c(cc1C2)OCO4)OCO3 | 106%
6 | Cc1ccc(-c2nc(N3CCN(C(=O)Nc4ccc(Cl)c(C(F)(F)F)c4)CC3)c3ccccc3n2)cc1 | 77.2%
7 | N#Cc1c(-c2ccc(Br)cc2)nc2c(N=Nc3ccc(S(N)(=O)=O)cc3)c(N)nn2c1N | 23.6%
8 | Cn1c(N2NC(=O)C(N=Nc3ccc(S(N)(=O)=O)cc3)C2=O)nc(-c2ccco2)c(C#N)c1=O (stereo not given) | -17.9% (active)
9 | C=C1CC[C@@H](C(=O)OC)Cc2nc(C)ccc21 | 106%
10 | C(=N/Nc1ncc(-c2cc3cc(-c4ccccc4)ccc3o2)s1)/c1cccs1 | 77.6%
11 | O=[N+]([O-])c1ccc(Oc2cccnc2)c([N+](=O)[O-])c1 | 21.6%
12 | c1ccc(-c2oc(-c3ccccc3)c3ccccc23)cc1 | 109%
13 | CCS(=O)(=O)CCCl | 101%
14 | CCn1cc(C(=O)O)c(=O)c2cc(F)c(N3CCN(CC(=O)Nc4ccc(C(C)=O)cc4)CC3)cc21 | 108%
15 | COC1OC(C(COC(C)=O)OC(C)=O)C(OC(C)=O)C(OC(C)=O)C1OC(C)=O (stereo not given) | 109%
